log2 fold change data for 38 targets are collected here from the supplement of paper PMC10849652.

Targets with a hit are over-represented here; the source holds about 7,900 in all. About 0.6% of all pairs of compound and target were hits.

Chain of UniProt Q16594 (Q16594 whole entry, looked up): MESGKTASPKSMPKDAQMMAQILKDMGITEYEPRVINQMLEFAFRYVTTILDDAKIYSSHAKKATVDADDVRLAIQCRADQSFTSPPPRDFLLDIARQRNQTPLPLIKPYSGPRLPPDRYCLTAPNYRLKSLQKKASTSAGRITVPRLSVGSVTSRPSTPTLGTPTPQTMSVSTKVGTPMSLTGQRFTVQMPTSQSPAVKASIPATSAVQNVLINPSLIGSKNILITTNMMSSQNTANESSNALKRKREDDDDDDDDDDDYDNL
Chain of UniProt P84103 (P84103 whole entry, looked up): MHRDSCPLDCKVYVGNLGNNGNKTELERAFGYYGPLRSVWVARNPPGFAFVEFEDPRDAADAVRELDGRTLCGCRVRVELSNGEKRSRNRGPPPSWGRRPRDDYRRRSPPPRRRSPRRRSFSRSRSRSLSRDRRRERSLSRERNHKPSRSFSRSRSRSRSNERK
Chain of UniProt Q5T5C0 (Q5T5C0 whole entry, looked up): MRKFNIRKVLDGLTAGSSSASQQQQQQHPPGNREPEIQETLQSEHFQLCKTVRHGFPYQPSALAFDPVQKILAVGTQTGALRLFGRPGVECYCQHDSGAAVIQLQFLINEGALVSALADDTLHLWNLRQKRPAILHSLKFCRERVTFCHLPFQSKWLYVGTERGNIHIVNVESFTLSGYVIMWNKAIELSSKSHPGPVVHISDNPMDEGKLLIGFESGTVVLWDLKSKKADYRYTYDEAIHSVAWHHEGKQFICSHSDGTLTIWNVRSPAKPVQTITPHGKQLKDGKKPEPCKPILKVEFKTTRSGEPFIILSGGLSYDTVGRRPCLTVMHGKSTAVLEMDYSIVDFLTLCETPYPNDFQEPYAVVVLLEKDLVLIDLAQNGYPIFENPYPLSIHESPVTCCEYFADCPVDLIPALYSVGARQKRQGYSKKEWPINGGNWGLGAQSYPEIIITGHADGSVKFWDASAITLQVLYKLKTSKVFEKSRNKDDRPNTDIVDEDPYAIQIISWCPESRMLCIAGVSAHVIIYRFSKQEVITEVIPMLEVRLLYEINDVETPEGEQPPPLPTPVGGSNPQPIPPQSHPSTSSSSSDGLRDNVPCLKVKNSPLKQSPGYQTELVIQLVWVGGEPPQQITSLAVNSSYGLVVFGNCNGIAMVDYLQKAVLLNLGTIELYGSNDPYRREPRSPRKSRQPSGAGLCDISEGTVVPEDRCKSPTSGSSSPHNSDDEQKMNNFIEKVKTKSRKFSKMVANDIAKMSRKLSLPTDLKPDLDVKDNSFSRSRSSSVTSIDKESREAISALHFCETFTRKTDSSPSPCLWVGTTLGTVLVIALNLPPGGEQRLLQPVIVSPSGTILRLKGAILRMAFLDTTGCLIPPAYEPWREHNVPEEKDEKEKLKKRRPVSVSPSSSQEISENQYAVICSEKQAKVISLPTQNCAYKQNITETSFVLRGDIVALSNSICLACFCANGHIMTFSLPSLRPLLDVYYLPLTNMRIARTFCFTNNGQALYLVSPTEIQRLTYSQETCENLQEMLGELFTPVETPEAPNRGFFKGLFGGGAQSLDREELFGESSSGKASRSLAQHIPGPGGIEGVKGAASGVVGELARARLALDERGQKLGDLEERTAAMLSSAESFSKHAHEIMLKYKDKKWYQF
Chain of UniProt P42229 (P42229 whole entry, looked up): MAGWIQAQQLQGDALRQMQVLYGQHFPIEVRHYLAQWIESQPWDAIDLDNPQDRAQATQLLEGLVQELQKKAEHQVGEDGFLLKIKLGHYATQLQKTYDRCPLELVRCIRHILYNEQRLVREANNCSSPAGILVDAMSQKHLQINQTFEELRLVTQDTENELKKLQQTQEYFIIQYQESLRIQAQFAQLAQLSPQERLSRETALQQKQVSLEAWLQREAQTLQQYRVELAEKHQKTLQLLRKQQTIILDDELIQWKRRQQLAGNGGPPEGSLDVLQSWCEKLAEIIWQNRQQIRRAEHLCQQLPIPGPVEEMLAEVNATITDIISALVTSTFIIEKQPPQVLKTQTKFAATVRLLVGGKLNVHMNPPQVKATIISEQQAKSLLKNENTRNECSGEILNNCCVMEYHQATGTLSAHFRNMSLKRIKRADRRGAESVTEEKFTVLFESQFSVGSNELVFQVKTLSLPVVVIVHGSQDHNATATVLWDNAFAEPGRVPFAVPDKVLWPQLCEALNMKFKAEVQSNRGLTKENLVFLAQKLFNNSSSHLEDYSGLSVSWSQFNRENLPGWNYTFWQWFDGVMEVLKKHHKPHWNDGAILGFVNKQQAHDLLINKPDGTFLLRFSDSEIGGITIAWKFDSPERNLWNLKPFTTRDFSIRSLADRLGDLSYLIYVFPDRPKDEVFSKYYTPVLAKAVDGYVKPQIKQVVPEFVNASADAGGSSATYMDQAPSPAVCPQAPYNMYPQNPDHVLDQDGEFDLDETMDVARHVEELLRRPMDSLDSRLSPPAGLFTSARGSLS
Chain of UniProt Q96CQ1 (Q96CQ1 whole entry, looked up): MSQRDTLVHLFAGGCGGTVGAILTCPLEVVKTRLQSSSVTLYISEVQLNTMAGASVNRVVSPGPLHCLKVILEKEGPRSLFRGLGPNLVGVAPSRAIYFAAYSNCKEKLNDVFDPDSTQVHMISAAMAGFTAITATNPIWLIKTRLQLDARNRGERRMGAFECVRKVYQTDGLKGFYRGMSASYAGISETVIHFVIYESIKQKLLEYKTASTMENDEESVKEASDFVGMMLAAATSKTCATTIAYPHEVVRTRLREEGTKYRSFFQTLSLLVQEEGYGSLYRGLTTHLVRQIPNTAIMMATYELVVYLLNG
Chain of UniProt Q8IWZ8 (Q8IWZ8 whole entry, looked up): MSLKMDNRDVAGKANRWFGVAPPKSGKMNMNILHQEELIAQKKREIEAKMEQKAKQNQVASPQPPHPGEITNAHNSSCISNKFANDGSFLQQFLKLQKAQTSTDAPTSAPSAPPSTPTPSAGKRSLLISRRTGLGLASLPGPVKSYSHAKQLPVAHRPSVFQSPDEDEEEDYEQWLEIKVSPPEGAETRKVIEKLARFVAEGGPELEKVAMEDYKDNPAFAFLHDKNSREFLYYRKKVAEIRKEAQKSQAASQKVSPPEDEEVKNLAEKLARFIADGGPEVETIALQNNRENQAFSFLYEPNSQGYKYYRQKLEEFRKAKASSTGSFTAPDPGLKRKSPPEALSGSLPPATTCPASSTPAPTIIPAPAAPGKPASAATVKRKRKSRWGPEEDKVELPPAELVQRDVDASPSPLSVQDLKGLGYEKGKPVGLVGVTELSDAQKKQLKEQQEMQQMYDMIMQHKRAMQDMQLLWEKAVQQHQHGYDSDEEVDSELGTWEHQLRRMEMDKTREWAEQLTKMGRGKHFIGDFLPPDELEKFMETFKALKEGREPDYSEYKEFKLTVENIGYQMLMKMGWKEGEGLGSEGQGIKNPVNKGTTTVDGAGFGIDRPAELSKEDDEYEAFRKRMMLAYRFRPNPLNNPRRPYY
Chain of UniProt Q92581 (Q92581 whole entry, looked up): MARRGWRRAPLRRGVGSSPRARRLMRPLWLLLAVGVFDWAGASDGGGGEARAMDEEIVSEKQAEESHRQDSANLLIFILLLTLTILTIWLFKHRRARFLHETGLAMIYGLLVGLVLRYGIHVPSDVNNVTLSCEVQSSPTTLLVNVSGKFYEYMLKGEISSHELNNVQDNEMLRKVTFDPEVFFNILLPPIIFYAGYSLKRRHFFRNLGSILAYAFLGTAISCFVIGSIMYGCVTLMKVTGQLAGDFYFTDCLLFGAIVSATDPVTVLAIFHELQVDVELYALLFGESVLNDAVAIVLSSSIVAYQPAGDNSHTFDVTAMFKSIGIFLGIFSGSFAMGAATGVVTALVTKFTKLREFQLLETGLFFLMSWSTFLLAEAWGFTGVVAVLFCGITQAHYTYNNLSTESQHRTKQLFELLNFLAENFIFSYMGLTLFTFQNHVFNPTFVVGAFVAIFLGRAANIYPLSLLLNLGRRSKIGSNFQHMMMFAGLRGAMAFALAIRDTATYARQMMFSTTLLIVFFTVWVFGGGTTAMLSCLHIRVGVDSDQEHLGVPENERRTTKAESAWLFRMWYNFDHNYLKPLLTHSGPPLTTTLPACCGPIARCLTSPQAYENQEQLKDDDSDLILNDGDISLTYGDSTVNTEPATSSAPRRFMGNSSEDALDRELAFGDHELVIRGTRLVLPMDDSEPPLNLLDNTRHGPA
Chain of UniProt Q8NEW0 (Q8NEW0 whole entry, looked up): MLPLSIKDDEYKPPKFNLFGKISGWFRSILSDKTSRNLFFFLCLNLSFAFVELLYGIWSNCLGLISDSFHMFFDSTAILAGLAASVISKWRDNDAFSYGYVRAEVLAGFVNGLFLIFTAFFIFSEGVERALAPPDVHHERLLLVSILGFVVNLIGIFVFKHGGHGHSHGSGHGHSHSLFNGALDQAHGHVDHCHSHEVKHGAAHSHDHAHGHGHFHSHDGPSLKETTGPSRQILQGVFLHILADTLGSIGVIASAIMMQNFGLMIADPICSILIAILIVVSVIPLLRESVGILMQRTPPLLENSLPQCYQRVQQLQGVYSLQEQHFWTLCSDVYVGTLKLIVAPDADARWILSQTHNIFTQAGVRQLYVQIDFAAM
Chain of UniProt Q15208 (Q15208 whole entry, looked up): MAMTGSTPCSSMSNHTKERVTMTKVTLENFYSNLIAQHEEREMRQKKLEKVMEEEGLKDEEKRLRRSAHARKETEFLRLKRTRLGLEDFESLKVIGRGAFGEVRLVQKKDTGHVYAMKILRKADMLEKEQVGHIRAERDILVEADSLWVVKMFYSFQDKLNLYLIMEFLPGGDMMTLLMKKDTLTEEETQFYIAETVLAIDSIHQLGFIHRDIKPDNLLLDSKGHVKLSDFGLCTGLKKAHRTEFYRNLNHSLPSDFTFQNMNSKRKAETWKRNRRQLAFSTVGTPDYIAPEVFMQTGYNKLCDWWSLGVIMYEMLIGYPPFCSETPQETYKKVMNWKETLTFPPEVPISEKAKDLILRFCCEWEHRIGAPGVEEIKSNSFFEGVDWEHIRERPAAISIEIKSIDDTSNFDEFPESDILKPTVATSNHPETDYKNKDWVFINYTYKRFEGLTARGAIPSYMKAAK
Chain of UniProt P63165 (P63165 whole entry, looked up): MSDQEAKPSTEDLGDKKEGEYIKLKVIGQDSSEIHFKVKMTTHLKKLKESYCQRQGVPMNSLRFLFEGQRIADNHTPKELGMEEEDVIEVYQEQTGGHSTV

Compound in the assay: COc1cc(C(=O)O)ccc1NC(=O)[C@@H]1N[C@@H](CC(C)(C)C)[C@](C#N)(c2ccc(Cl)cc2F)[C@H]1c1cccc(Cl)c1F [idasanutlin]
Put plainly: log2 fold change, soluble protein after heating vs DMSO (PISA); higher = thermal stabilisation; K562 cells, 10 uM, 30 min; active = over 0.2 and 3.5 SD of the protein, either way, in both replicates (recomputed). Summed up:
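K562 cells at 2×10^6 cells/mL were given 10 μM compound for 30 min. Aliquots then went through 3 min of heating across 48°C-58°C, were pooled, and were extracted in PBS with 0.5% NP-40 at 4°C, and the supernatant after 21,000xg for 90 min was quantified by TMTpro 16plex LC-MS/MS with channel sums equalised. Thermal stability relative to control samples, from duplicates, is given as log2 fold change.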
As to SNRNP27 (UniProt Q8WVK2), the log2 fold change was 0.121 (inactive).
Consider SRP68 (UniProt Q9UHB9), for which the log2 fold change is -0.036 (inactive).
As for SP3 (UniProt Q02447), the figure is 0.052 (inactive); as for TLK2 isoform 2 (UniProt Q86UE8), 0.087 (inactive).
The result for STAT6 (UniProt P42226) reads 0.102 (inactive); that for SLC38A9 (UniProt Q8NBW4), -0.004 (inactive).
As for STAM2 (UniProt O75886), the figure is -0.06 (inactive).
As to SLC30A7 (UniProt Q8NEW0), the log2 fold change is -0.121 (inactive).
Turning to STARD7 (UniProt Q9NQZ5), the log2 fold change was -0.063 (inactive).
The result for SUMO1 (UniProt P63165) reads -0.099 (inactive); that for STAT5A (UniProt P42229), 0.032 (inactive); that for SRPRA (UniProt P08240), -0.107 (inactive).
As for TBC1D15 isoform 3 (UniProt Q8TC07), the figure is -0.058 (inactive); as for TFRC (UniProt P02786), -0.027 (inactive).
The result for SRSF7 (UniProt Q16629) reads 0.327 (inactive); that for TAMM41 isoform 3 (UniProt Q96BW9), -0.122 (inactive); that for STK38 (UniProt Q15208), -0.009 (inactive).
Consider SLC6A6 (UniProt P31641), for which the log2 fold change was -0.066 (inactive).
For TBC1D23 (UniProt Q9NUY8), the log2 fold change was 0.068 (inactive).
In the case of SMAD9 (UniProt O15198), the log2 fold change was -0.132 (inactive).
The result for SRSF3 (UniProt P84103) reads 0.217 (inactive).
The result for TBCD (UniProt Q9BTW9) reads -0.091 (inactive).
Consider TECR (UniProt Q9NZ01), for which the log2 fold change was -0.111 (inactive).
STK39 (UniProt Q9UEW8): the log2 fold change is -0.06 (inactive).
Take TAF9 (UniProt Q16594): the log2 fold change was 0.056 (inactive).
As for SUPT16H (UniProt Q9Y5B9), the figure is -0.057 (inactive); as for SRFBP1 (UniProt Q8NEF9), -0.018 (inactive).
Consider SLC9A6 isoform 2 (UniProt Q92581), for which the log2 fold change is -0.011 (inactive).
In the case of SNX11 (UniProt Q9Y5W9), the log2 fold change was -0.008 (inactive).
Take SREK1 isoform 2 (UniProt Q8WXA9): the log2 fold change is 0.086 (inactive).
The result for SMAD2 (UniProt Q15796) reads 0 (inactive); that for TBC1D5 isoform 2 (UniProt Q92609), -0.052 (inactive); that for SLC25A36 (UniProt Q96CQ1), -0.064 (inactive).
SLC7A6 (UniProt Q92536): the log2 fold change was -0.02 (inactive).
As for SUGP1 (UniProt Q8IWZ8), the figure is 0.026 (inactive); as for TAOK1 (UniProt Q7L7X3), 0.031 (inactive).
In the case of STXBP5 (UniProt Q5T5C0), the log2 fold change is -0.022 (inactive).
SURF1 (UniProt Q15526): the log2 fold change is 0.025 (inactive).
